According to PubChem BioAssay (NCATS):
Records with an inconclusive call do not appear. Calls of active or inactive are those of the source. Calls come from the whole dose curve; as a rule, active = well fitted curve in the direction sought with a large enough effect; inconclusive = small, poorly fitted or top-dose-only effect, or another doubt; inactive = no such curve, though single readings can be large; an effect the other way counts as inactive or inconclusive.

Experiments:
[1] = qHTS of pediatric cancer cell lines to identify multiple opportunities for drug repurposing: Primary screen for NB1643 cells (AID 1347099); note: nearly all actives have a fitted effect of over 50% in size; note: potency is the fitted concentration of half-maximal effect;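 for activity change, negative = cytotoxic: plate controls were DMSO neutral control for no effect and bortezomib positive control for full effect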
How it was run: (§1)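 Readout: CellTiter-Glo luminescence, 48 h treatment. Controls DMSO (neutral) and bortezomib 2.3 µM final (positive). Potency and efficacy taken from primary-screen concentration-response curves.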

[2] = qHTS of pediatric cancer cell lines to identify multiple opportunities for drug repurposing: Primary screen for LAN-5 cells (AID 1347100); note: potency is the fitted concentration of half-maximal effect;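 for activity change, negative = cytotoxic: plate controls were DMSO neutral control for no effect and bortezomib positive control for full effect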
How it was run: (§2)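 Cells (500-1,000/well) in growth media were settled 5 h at 37 degrees C, then given compounds for 48 h. Viability was read as CellTiter-Glo luminescence. Primary runs used MIPE at 11 points (0.78 nM-46 µM) and NPC at 8 points (0.59 nM-46 µM); follow-ups used 11 points.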

[3] = qHTS of pediatric cancer cell lines to identify multiple opportunities for drug repurposing: Primary screen for BT-12 cells (AID 1347101); note: nearly all actives have a fitted effect of over 25% in size; note: potency is the fitted concentration of half-maximal effect;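 for activity change, negative = cytotoxic: plate controls were DMSO for no effect and bortezomib positive control for full effect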
How it was run: (§3)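 Cells (500-1,000/well) rested 5 h, then received compounds for 48 h; metabolically active cells were measured by CellTiter-Glo luminescence. Final concentrations spanned up to 46 µM (MIPE, 11-point) or 0.59 nM-46 µM (NPC, 8-point) in primary screens, 11-point in follow-ups.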

[4] = qHTS of pediatric cancer cell lines to identify multiple opportunities for drug repurposing: Primary screen for Rh18 cells (AID 1347102); note: nearly all actives have a fitted effect of over 65% in size; note: potency is the fitted concentration of half-maximal effect; for activity change, negative = cytotoxic: % is set by controls: 0 for no effect and ±100 for the full control effect
How it was run: as §2

[5] = qHTS of pediatric cancer cell lines to identify multiple opportunities for drug repurposing: Primary screen for OHS-50 cells (AID 1347103); note: nearly all actives have a fitted effect of over 40% in size; note: potency is the fitted concentration of half-maximal effect;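 for activity change, negative = cytotoxic: plate controls were DMSO neutral control for no effect and bortezomib positive control for full effect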
How it was run: as §3

[6] = qHTS of pediatric cancer cell lines to identify multiple opportunities for drug repurposing: Primary screen for RD cells (AID 1347104); note: nearly all actives have a fitted effect of over 55% in size; note: potency is the fitted concentration of half-maximal effect;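 for activity change, negative = cytotoxic: plate controls were DMSO for no effect and bortezomib for full effect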
How it was run: as §1

[7] = qHTS of pediatric cancer cell lines to identify multiple opportunities for drug repurposing: Primary screen for MG 63 (6-TG R) cells (AID 1347105); note: nearly all actives have a fitted effect of over 50% in size; note: potency is the fitted concentration of half-maximal effect; for activity change, negative = cytotoxic: % is set by controls: 0 for no effect and ±100 for the full control effect
How it was run: as §1

[8] = qHTS of pediatric cancer cell lines to identify multiple opportunities for drug repurposing: Primary screen for control Hh wild type fibroblast cells (AID 1347106);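 note: series mostly up to about 46 µM; % is set by controls: 0 for no effect and ±100 for the full control effect; a drop in luminescence marks cytotoxicity and a rise apparent proliferation; nearly all actives have a fitted effect of over 55% in size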
How it was run: as §2

[9] = qHTS of pediatric cancer cell lines to identify multiple opportunities for drug repurposing: Primary screen for Rh41 cells (AID 1347108); note: nearly all actives have a fitted effect of over 70% in size; note: potency is the fitted concentration of half-maximal effect;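 for activity change, negative = cytotoxic: series mostly up to about 46 µM; luminescence drop marks cytotoxic hits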
How it was run: as §1

[10] = qHTS of pediatric cancer cell lines to identify multiple opportunities for drug repurposing: Primary screen for Rh30 cells (AID 1347107); note: nearly all actives have a fitted effect of over 75% in size; note: potency is the fitted concentration of half-maximal effect; for activity change, negative = cytotoxic: series mostly up to about 46 µM; % is set by controls: 0 for no effect and ±100 for the full control effect
How it was run: as §2

COc1nccc(-c2c(-c3ccc(F)cc3)ncn2C2CCC(O)CC2)n1 (stereo not given)
inactive: Potency [1] | Potency [2] | Potency [3] | Potency [4] | Potency [5] | Potency [6] | Potency [7] | Potency [8] | Potency [9]

Cc1[nH]c(C=C2C(=O)Nc3ccc(S(=O)(=O)N(C)c4cccc(Cl)c4)cc32)c(C)c1C(=O)N1CCN(C)CC1
inactive: Potency [8]
active: Potency [1] 18.7 µM | Potency [2] 9.35 µM | Potency [3] 17.2 µM | Potency [4] 23.5 µM | Potency [5] 19.3 µM | Potency [6] 29.6 µM | Potency [10] 18.7 µM

O=C(O)C1=NC(C(=O)O)CC(C=CN2c3cc(O)c(OC4OC(CO)C(O)C(O)C4O)cc3CC2C(=O)O)=C1 (stereo not given)
inactive: Potency [1] | Potency [2] | Potency [3] | Potency [4] | Potency [5] | Potency [6] | Potency [7] | Potency [8] | Potency [10]

COc1nc(C)cnc1NS(=O)(=O)c1cccnc1-c1ccc(-c2nnco2)cc1
inactive: Potency [1] | Potency [2] | Potency [3] | Potency [4] | Potency [5] | Potency [6] | Potency [7] | Potency [8] | Potency [10] | Potency [9]

Cc1cc2nc3c(=O)[nH]c(=O)nc-3n(CC(O)C(O)C(O)CO)c2cc1C (stereo not given)
active: Potency [1] 23.5 µM
inactive: Potency [2] | Potency [3] | Potency [4] | Potency [5] | Potency [6] | Potency [7] | Potency [8] | Potency [10] | Potency [9]

Cc1cnc(Nc2cccc(CN3CCOCC3)c2)nc1Nc1cccc(S(=O)(=O)NC(C)(C)C)c1
active: Potency [1] 8.33 µM | Potency [2] 1.48 µM | Potency [3] 13.7 µM | Potency [4] 8.33 µM | Potency [5] 3.43 µM | Potency [6] 13.2 µM | Potency [7] 7.43 µM | Potency [10] 8.33 µM | Potency [9] 6.62 µM

CCCCC(F)(F)[C@@]1(O)CC[C@H]2[C@H](CC(=O)[C@@H]2CCCCCCC(=O)O)O1
inactive: Potency [1] | Potency [2] | Potency [3] | Potency [4] | Potency [5] | Potency [6] | Potency [7] | Potency [8] | Potency [10]

CCOC(=O)[C@@H](N)CCC(=O)N[C@@H](CSCc1ccccc1)C(=O)N[C@@H](C(=O)OCC)c1ccccc1
inactive: Potency [1] | Potency [2] | Potency [3] | Potency [4] | Potency [5] | Potency [6] | Potency [8] | Potency [10] | Potency [9]

CCOC(=O)N1CCN([N+]([O-])=NOc2cc(ON=[N+]([O-])N3CCN(C(=O)OCC)CC3)c([N+](=O)[O-])cc2[N+](=O)[O-])CC1
inactive: Potency [1] | Potency [2] | Potency [3] | Potency [4] | Potency [5] | Potency [6] | Potency [7] | Potency [8] | Potency [10] | Potency [9]

CN[C@H]1[C@@H](O[C@@H]2[C@H](O[C@@H]3[C@@H](O)[C@@H](O)[C@@H](N=C(N)N)[C@@H](O)[C@@H]3N=C(N)N)O[C@H](C)[C@@]2(O)C=O)O[C@@H](CO)[C@@H](O)[C@H]1O
inactive: activity change, negative = cytotoxic [1] 3.56% [at 9.22 µM] | activity change, negative = cytotoxic [2] -3.6% [at 9.22 µM] | activity change, negative = cytotoxic [3] -1.02% [at 11.5 µM] | activity change, negative = cytotoxic [4] 1.83% [at 9.22 µM] | activity change, negative = cytotoxic [5] 7.71% [at 11.5 µM] | activity change, negative = cytotoxic [6] 1.46% [at 9.22 µM] | activity change, negative = cytotoxic [7] -18.1% [at 9.22 µM] | activity change, negative = cytotoxic [8] 10.5% [at 9.22 µM] | activity change, negative = cytotoxic [10] 15.1% [at 9.22 µM] | activity change, negative = cytotoxic [9] 17.1% [at 9.22 µM]

O=C(O)CCNc1cc(N2CCc3ccccc3CC2)nc(-c2ccccn2)n1
active: Potency [1] 11.8 µM
inactive: Potency [2] | Potency [3] | Potency [4] | Potency [5] | Potency [6] | Potency [7] | Potency [8] | Potency [10]

C[C@@H](O)[C@H]1C(=O)N2C(C(=O)OCOC(=O)C(C)(C)C)=C(SC3CN(C4=NCCS4)C3)[C@H](C)[C@H]12
inactive: Potency [1] | Potency [2] | Potency [3] | Potency [4] | Potency [5] | Potency [6] | Potency [7] | Potency [8] | Potency [10] | Potency [9]

CN(C)c1nc(Cc2ccc(NC(=O)c3ccc(C(F)(F)F)cc3)cc2)nc(N(C)C)c1CC(=O)O
inactive: Potency [1] | Potency [2] | Potency [3] | Potency [4] | Potency [5] | Potency [6] | Potency [7] | Potency [8] | Potency [10] | Potency [9]

CN[C@@H]1[C@@H](O)[C@@H](O[C@@H]2[C@@H](O)[C@H](O[C@H]3O[C@H](CN)[C@@H](O)[C@H](O)[C@@H]3O)[C@@H](N)C[C@@H]2NC(=O)[C@@H](O)CN)OC[C@]1(C)O
inactive: Potency [1] | Potency [2] | Potency [3] | Potency [4] | Potency [5] | Potency [6] | Potency [8] | Potency [10] | Potency [9]

CC[C@H](C=C[C@@H](C)[C@H]1CC[C@H]2[C@@H]3CC=C4C[C@@H](O)CC[C@]4(C)[C@@H]3CC[C@]12C)C(C)C
inactive: Potency [1] | Potency [2] | Potency [3] | Potency [4] | Potency [5] | Potency [6] | Potency [8] | Potency [10] | Potency [9]

CC(C)=CCCC(C)=CCCC(C)=CCCC(C)=CCCC(C)=CCCC(C)=CCCC(C)=CCCC(C)=CCCC(C)=CCO
inactive: Potency [1] | Potency [2] | Potency [3] | Potency [4] | Potency [5] | Potency [6] | Potency [7] | Potency [8] | Potency [10] | Potency [9]
